aSyn 5UTR act: Activators via SNCA 5'UTR binding, MLPCN | alpha-synuclein 5'UTR reporter, activators screen | activity score, % (tested at 7.5 µM), hits read low | 7.1% of 300,000 active; in the data active = activity score below about -60%
Hits are given with their value; . = inactive. Only a sample is shown.

SMILES	aSyn 5UTR act
O=C1NC(=O)N(c2ccccc2)C(=O)/C1=C/C=C/c1ccco1	-136
CC(=O)O[C@@H]1/C=C/[C@](C)(O)C[C@@H](C)C/C=C/[C@H]2[C@H](O)C(C)=C(C)[C@H]3[C@H](Cc4ccccc4)NC(=O)[C@@]123	.
C=CCN=C(SCC(=O)c1ccc(Cl)cc1)c1c(O)n(C)c(=O)n(C)c1=O	-71
Cc1ccc2nc3c(cc2c1)CC1(C(=O)N(C)C(=O)N(C)C1=O)C1COCCN31 (stereo not given)	-63
Cc1ccc2nc(N3CCN(C)CC3)[nH]c2c1	-96
Cc1nc2c(=O)n(C)c(=O)nc-2n(C)n1	.
CCOC(=O)C(O)(c1ccc(NC(=O)NC2CCCCC2)cc1)C(F)(F)F (stereo not given)	-83
CN1C(=O)C(=Cc2ccc(OCC(=O)Nc3ccccc3)cc2)C(=O)N(C)C1=O	-77.7
CC(C)c1ccc(N2C(=O)NC(=O)/C(=C\C=C\c3ccco3)C2=O)cc1	-70.1
C=C1C[C@@H]2[C@H](CC[C@]3(C)C(=O)CC[C@@H]23)[C@@]2(C)C=CC(=O)C=C12	-141
O=C1NC(=O)N(Cc2ccco2)C(=O)/C1=C/C=C/c1ccco1	-288
CCOc1ccc2nc(N3CCC(C(=O)N4CCC5(CC4)OCCO5)CC3)sc2c1	-82.0
c1ccc2sc(NC3=NCCN3)nc2c1	-103
CCOc1ccccc1-n1c(O)c(C=Nc2ccc(N(CC)CC)cc2)c(=O)[nH]c1=O	-65.5
COc1cc(/C=C(/C)[N+](=O)[O-])ccc1OCc1ccccc1Cl	-133.7
O=C1NC(=O)N(Cc2ccccc2)C(=O)/C1=C\C=C\c1ccco1	-222
CC/C(=N\N1CCCCC1)c1c(O)[nH]c(=O)[nH]c1=O	.
CC1CCC/C=C/C2CC(O)CC2C(O)/C=C/C(=O)O1 (stereo not given)	.
CN1CCN(c2ccc3c(c2)S(=O)(=O)c2ccccc2C3=O)CC1	-112
CCCC(=O)Nc1cc(C(=O)N2CCC3(CC2)OCCO3)ccc1S(=O)(=O)c1ccc(C)cc1	.
O=C(c1ccccc1)C(CN1CCCC1)c1ccccc1 (stereo not given)	-77
COc1ccc(C(=O)N/N=C/C23CC[C@@H](O)CC2(O)CC[C@@H]2[C@@H]3CCC3(C)C(C4=CC(=O)OC4)CCC23O)cc1 (stereo not given in full)	.
CCn1c(C)c(C(=O)Nc2ccc(OC)cc2)c2cc(OC)ccc21	-86
CCN1CCN(c2nc3ccccc3s2)CC1	-131.4
CNC(=O)Oc1ccc(-c2cn3cc(C)ccc3n2)cc1	.
SMILES	aSyn 5UTR act
CN(C)C(Cc1ccccc1)C(=O)c1c[nH]c2ccccc12 (stereo not given)	-64
CN1C(=O)N(C)C(=O)C2(Cc3cc([N+](=O)[O-])ccc3N(C)C2c2ccccc2)C1=O (stereo not given)	-61.9
CN1CCN(c2ccc([N+](=O)[O-])c3no[n+]([O-])c23)CC1	.
CCCCCn1c(=O)c(C(=O)Nc2ccccc2C)c(O)c2ccccc21	-83
CCC(C)/C=C(C)/C=C/C1=CC2=C(Cl)C(=O)C(C)(OC(C)=O)C(=O)C2=CO1 (stereo not given)	-96
COc1ccc(NC2=NC(C)(C)CS2)cc1	-140
Cc1ccc2nc3c(cc2c1)CC1(C(=O)N(C)C(=O)N(C)C1=O)C1CCCCN31 (stereo not given)	-106
Cc1cc(OCCN2CC2)c2ccccc2n1	-73
CC1CCC(C(C)C)C(OC(=O)Cn2c(COc3ccccc3)[n+](C)c3ccccc32)C1 (stereo not given)	.
CN(C)c1ccc(C(=O)c2ccc(N(C)C)cc2)cc1	-108
C=C1C(=O)O[C@H]2C[C@@H](C)[C@@H]3C=CC(=O)[C@@]3(C)C[C@H]12	-151
CCCCCn1c(=O)c(C(=O)Nc2cnccn2)c(O)c2ccccc21	.
O=c1[nH]c(=S)n(C2CC2)c(O)c1C=Nc1ccc2c(c1)OCO2	-141
O=[N+]([O-])c1ccccc1-c1cc(-c2ccccc2)cc(-c2ccccc2)[n+]1Cc1ccccc1Cl	.
CN(C(=O)Oc1ccc(C(C)(C)C)cc1)c1ccccc1	-106.1
CCn1nc(-c2ccccc2)nc2c(=O)n(C)c(=O)nc1-2	-84
C/C=C(\C)C(=O)N[C@@H](c1ccccc1)[C@@H](O)C(=O)O[C@H]1C[C@@]2(O)[C@@H](OC(=O)c3ccccc3)C3[C@](C)(C(=O)[C@H](OC(C)=O)C(=C1C)C2(C)C)[C@@H](O)C[C@H]1OC[C@@]31OC(C)=O (stereo not given in full)	.
Nc1ccccc1C(=O)OCc1ccc([N+](=O)[O-])cc1	-83
COc1ccc(-c2cc(=NCCC(=O)O)c3cc(C)ccc3o2)cc1	-121.1
CCCCCCOC(=O)c1ccccc1N	-136.0
Cc1cccc(Cn2cc(C=O)c3ccccc32)c1	.
Cc1nc2ccccc2c(=O)n1-c1ccc([N+](=O)[O-])cc1	-121.0
O=C1NC(=O)C(CCc2ccncc2)(Cc2cccc(Cl)c2Cl)C(=O)N1c1ccc(Br)cc1 (stereo not given)	.
CC(=O)O[C@@]12CO[C@@H]1C[C@H](O)[C@@]1(C)C(=O)[C@H](O)C3=C(C)[C@@H](OC(=O)[C@H](O)[C@@H](NC(=O)c4ccccc4)c4ccccc4)C[C@@](O)([C@@H](OC(=O)c4ccccc4)C12)C3(C)C (stereo not given in full)	.
NC(=S)c1cn(C2OC(CO)C(O)C2O)c2ncnc(N)c12 (stereo not given)	.
SMILES	aSyn 5UTR act
CN(C)C(Cc1ccc(Cl)cc1)C(=O)c1ccccc1 (stereo not given)	-81.6
COc1cccc(OC)c1C1=NCC(=O)Nc2c1oc1ccc(Br)cc21	.
O=C(C1CC(c2ccc(Cl)c(Cl)c2)=NO1)N1CCC2(CC1)OCCO2 (stereo not given)	-131
CCc1ccc(N2C(=O)NC(=O)/C(=C/c3cccn3CCOc3ccc(C(C)CC)cc3)C2=O)cc1 (stereo not given)	-81.6
C=C(C=O)CC1CC(O)[C@]2(C)OC3CC4OC5C[C@]6(C)O[C@]7(C)CCC8OC9C[C@]%10(C)OC%11C(C)=CC(=O)OC%11CC%10OC9C[C@@H](C)C8OC7CC6O[C@]5(C)CC5OC5C4OC3CC2O1 (stereo not given in full)	.
Cc1ccc(CN2C3CCCC2CC(NC(=O)Nc2cccc(F)c2)C3)cc1 (stereo not given)	-98.7
COc1ccc(P2(=O)Nc3ccccc3N2)cc1	-139
C=CCN1C(=O)NC(=O)/C(=C/C=C/c2ccccc2)C1=O	-69
COC(=O)c1ccc(CC(C(=O)c2ccccc2)N(C)C)cc1 (stereo not given)	-153.9
Cc1nc2cc(-c3cccc(F)c3)nn2c(C)c1CCC(=O)N1CCC2(CC1)OCCO2	.
Cc1nc2ccccc2c(=O)n1-c1ccc(Cl)c(Cl)c1	-137.6
CCN(CC)c1ccc(C=C2C(=O)N(C)C(=S)N(C)C2=O)o1	-86.2
O=C(/C=C/c1ccccc1)c1c(O)n(CCc2ccccc2)c(=O)[nH]c1=O	-83.5
C=C(C=O)C[C@@H]1C[C@H](O)C2OC3C[C@]4(C)OC5/C=C\CC6OC7C(CC=CCC6OC5CCCC4OC3CC2O1)OC1CC2OC3CC(=O)OC3C[C@@H](C)C[C@@]2(C)OC1C[C@@H]7C (stereo not given in full)	.
Cc1cc(C(=O)Nc2ccccc2)nn1C(C)(C)C	-111.7
O=C1C(=O)c2ccccc2-c2ccccc21	.
Cc1cc(C(=O)Nc2ccc3c(c2)OCCO3)nn1C(C)(C)C	-136.2
CC[C@@]1(O)C(=O)OCc2c1cc1n(c2=O)Cc2cc3ccccc3nc2-1	.
CCN(CC)c1ccc(/C=C2\C(=O)NC(=S)N(C)C2=O)o1	-115.0

Screens: PubChem, Broad Institute
